Laboratory results as given in publication PMC4336329 (PLoS ONE, 2015).
The campaign covered roughly 310,000 compounds. About 14,000 (4.5%) showed an effect of 50% or more. The effect is printed as a negative number. This is one part of a sample in which strong results are shown more often than they occur.

These compounds were tested against human ether-à-go-go-related gene (hERG) potassium channel (human, UniProt Q12809) (assay: primary screen, population patch clamp on CHO cells stably expressing hERG; higher = less effect of the substance).
human ether-à-go-go-related gene (hERG) potassium channel, sequence (Q12809 whole entry, looked up): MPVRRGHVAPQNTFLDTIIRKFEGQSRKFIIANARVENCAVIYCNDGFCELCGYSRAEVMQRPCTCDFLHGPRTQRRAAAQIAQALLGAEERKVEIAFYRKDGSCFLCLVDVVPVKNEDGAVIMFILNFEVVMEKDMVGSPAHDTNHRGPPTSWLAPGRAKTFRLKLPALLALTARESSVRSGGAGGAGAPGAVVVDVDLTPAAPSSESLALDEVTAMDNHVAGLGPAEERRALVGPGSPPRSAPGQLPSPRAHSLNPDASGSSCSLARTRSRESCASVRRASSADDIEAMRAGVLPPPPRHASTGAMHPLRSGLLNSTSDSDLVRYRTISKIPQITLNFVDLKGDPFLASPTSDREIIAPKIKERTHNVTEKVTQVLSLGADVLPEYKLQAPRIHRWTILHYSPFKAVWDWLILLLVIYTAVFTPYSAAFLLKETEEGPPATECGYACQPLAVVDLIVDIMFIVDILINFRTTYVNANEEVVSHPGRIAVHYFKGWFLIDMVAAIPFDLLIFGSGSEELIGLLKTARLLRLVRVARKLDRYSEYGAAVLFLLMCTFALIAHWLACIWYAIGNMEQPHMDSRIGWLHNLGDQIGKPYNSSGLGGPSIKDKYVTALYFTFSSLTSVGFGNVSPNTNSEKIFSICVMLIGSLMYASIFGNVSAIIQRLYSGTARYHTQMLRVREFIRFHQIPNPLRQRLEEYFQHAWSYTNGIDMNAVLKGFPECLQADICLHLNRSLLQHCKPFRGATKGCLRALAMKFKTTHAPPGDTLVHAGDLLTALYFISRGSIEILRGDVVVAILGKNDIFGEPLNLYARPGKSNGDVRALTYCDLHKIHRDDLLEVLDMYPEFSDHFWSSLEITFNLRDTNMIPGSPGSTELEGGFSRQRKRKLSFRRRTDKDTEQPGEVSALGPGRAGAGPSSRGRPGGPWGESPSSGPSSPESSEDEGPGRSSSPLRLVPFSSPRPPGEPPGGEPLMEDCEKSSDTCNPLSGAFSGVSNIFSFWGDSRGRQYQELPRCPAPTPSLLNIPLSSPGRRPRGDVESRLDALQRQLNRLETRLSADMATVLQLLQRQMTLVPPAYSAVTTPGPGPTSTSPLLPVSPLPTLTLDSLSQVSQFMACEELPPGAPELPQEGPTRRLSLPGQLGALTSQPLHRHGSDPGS
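Also: peak tail current of the secondary pulse compared with the same well before compound.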

SMILES	hERG current change (%, negative = inhibition) at 10uM [%]
CCOc1ccc(/C(O)=C2/C(=O)C(=O)N(c3ncccn3)C2c2ccccc2)cc1 (centres unmarked)	-4.75
Cc1ccc2nc(Cl)c(/C=N/NC(=O)[C@H]3C[C@@H]3c3ccccc3)cc2c1	19.5
Cc1[nH]n(-c2ccc([N+](=O)[O-])cc2)c(=O)c1C=NCCN1CCN(C(=O)c2ccccc2)CC1	-71.6
Cc1ccc(C(=O)O/N=C(\N)c2ccccn2)c(C)c1	-3.86
COC(=O)c1cc(S(=O)(=O)NCC2CCN(Cc3ccc(C)cc3)CC2)c[nH]1	-73.8
Cc1ccc(C(=O)CCC(=O)Nc2ccccc2C)cc1C	15
Cc1cccc(NC(=O)/C(=C/c2cccc([N+](=O)[O-])c2)NC(=O)c2cccs2)c1	10.2
CCOC(=O)C1CCCN(C(=O)c2cc(-c3ccccc3)nc3ccccc23)C1 (centres unmarked)	-9.9
CC(C)CC(=O)N1CCN(S(=O)(=O)c2ccccc2)CC1	0.444
Cc1ccc(NC(=O)CCCCCN2C(=O)[C@@H]3Cc4ccccc4CN3C2=O)c(C)c1	2.68
CSc1nc(N)nc(C(C)C)n1	-5.59
F[B-](F)(F)F.OCCCCC[NH+]=c1cc(-c2ccccc2)oc2ccc(Cl)cc12	-80.3
COc1ccc(C(=O)Nc2ccc3nc(N4CCN(C)CC4)cc(C)c3c2)c(OC)c1	-0.388
COc1ccc(OC)c(NC(=O)C(C)Oc2ccc(Br)cc2)c1 (centres unmarked)	5.96
COc1cccc(-c2nc(CS(=O)(=O)CC(=O)NCCc3ccccc3)c(C)o2)c1	0.232
Cc1ccccc1-c1noc(CNC(=O)COc2ccccc2)n1	-10.4
Cn1c(CN2CCCC2)nc2cc(NC(=O)C3CCCCC3)ccc21	-4.77
CCOC(=O)c1[nH]c2ccc(OC)cc2c1NC(=O)CCN1CCc2ccccc2C1	-59.5
Cc1ccccc1S(=O)(=O)Cc1ccc(C(=O)NC2CCCCCC2)o1	-31.9
Cc1cc(S(=O)(=O)N2CCOCC2)c(C)s1	9.26
CCOC(=O)N1CCN(S(=O)(=O)c2cc(Cl)c(OC)cc2Cl)CC1	4.96
Cc1ccsc1-c1nc(C(N)=O)c2[nH]c(=O)n(-c3ccc(Cl)cc3)c2n1	1.51
Cc1ccc(NC(=O)COC(=O)CCc2c[nH]c(=O)[nH]2)cc1	1.45

SMILES	hERG current change (%, negative = inhibition) at 10uM [%]
Clc1ccc(-c2cc(-c3nnc4n3CCCCC4)c3ccccc3n2)cc1	-42.1
O=C(NCCN1CCOCC1)c1cc(-c2cccs2)nc2ccccc12	-13.1
CCOc1ccccc1NC(=O)NCc1ccco1	8.52
CCCCN(CCCC)CCNC(=O)CN1C(=O)CSc2ccc(S(=O)(=O)N3CCCCC3)cc21	-74.7
Cc1ccc(CN2C3CCCC2CC(NC(=O)c2ccc(F)cc2)C3)cc1 (centres unmarked)	-74.1
Cc1ccc(/C=N/NC(=O)CSc2nc3nc(C)cc(C)n3n2)cc1	-19.3
O=C(CN1N=C(c2ccccc2)CCC1=O)NCc1ccco1	0.243
C=C1C(=O)[C@@]23[C@H](O)C[C@@H]4C(C)(C)CC[C@H](O)[C@@]4(C)[C@@H]2CC[C@@H]1[C@H]3O	-9.9
Cc1ccc(-c2c(C)n([O-])c3c([n+]2=O)CCCCC3)o1	-1.3
O=C(CC1OC(=O)c2ccccc21)Nc1cc(Cl)ccc1N1CCCC1 (centres unmarked)	-8.18
O=C(CN1C2=NCCCN2c2ccccc21)c1cccs1	-18.4
CC(=O)NC(NC(C)=O)c1cccc(OCc2ccccc2)c1	9.33
O=C(N/C(=C\c1ccc(Br)cc1)C(=O)N1CCCC1)c1ccccc1F	-71.8
CN(CC(=O)Nc1ccc(F)c(F)c1F)C1CCCCC1	-52.5
CC(C)CCNC(=O)CN(C(=O)CCC(=O)Nc1nccs1)c1ccc2c(c1)OCCO2	-4.45
Cc1ccc(CC(=O)N2CCN(c3ccc([N+](=O)[O-])cc3)CC2)cc1	-62.1
N#C/C(=C/c1cc(Br)cs1)C(=O)NCC1CCCO1 (centres unmarked)	-14.8
N#Cc1nc(-c2ccco2)oc1N1CCN(C(c2ccccc2)c2ccccc2)CC1	-0.82
Cc1nc2cc(CO)ccc2s1	9.23
CSc1sc(-c2nnc(SCC(=O)Nc3ccc(Cl)cc3)n2C)c2c1C=CCC2	10.5
Cc1ccc(C)c(SCC(=O)Nc2ccc(C)c(S(=O)(=O)N3CCOCC3)c2)c1	-13.4
CCN1CCN(CCCN(Cc2cccs2)C(=S)Nc2ccccc2C)CC1	-54.4
COc1ccc(-c2nnc(SCC(=O)NCC3CCCO3)n2C)cc1 (centres unmarked)	9.8

SMILES	hERG current change (%, negative = inhibition) at 10uM [%]
C/C(=N\NC(=O)CC(C)C)c1c(C(F)(F)F)[nH]n(-c2nc3ccccc3s2)c1=O	8.88
CCOC(=O)CSc1cc(C(F)(F)F)nc(-c2ccccn2)n1	-31.5
O=C(Nc1ccc(F)cc1)C1CCN(S(=O)(=O)c2cccs2)CC1	-24.4
COC(=O)C1=CO[C@@H](O[C@@H]2O[C@H](CO)[C@@H](O)[C@H](O)[C@H]2O)[C@H]2[C@@H]1C(=O)C[C@@H]2C	23.3
Cc1c(N=C/C=C2\N(C)c3ccccc3C2(C)C)c(=O)n(-c2ccccc2)n1C	-53.7
C=C(C)[C@@H]1CC=C(CN2CCC(N3CCC(C(=O)N4CCCC4)CC3)CC2)CC1	-82.2
O=C(c1ccco1)N1CCN(C(c2ccc(Cl)cc2)c2nnnn2CC2CCCO2)CC1 (centres unmarked)	-22.1
CCN(CC)CCCNC(=O)c1cc(-c2cccc(Cl)c2)on1	-60.7
Cc1ccc(S(=O)(=O)Cn2nnnc2CN2CCN(Cc3ccc4c(c3)OCO4)CC2)cc1	-28.7
COc1cccc(C(c2c(O)nc(SC)n(C)c2=O)c2c(O)nc(SC)n(C)c2=O)c1	0.717
CCN(Cc1ccccc1)C(=O)c1cccnc1	2.64
COc1cccc(-c2ccc(NC(=O)C3CCCN(Cc4ccc(CO)o4)C3)cc2)c1 (centres unmarked)	2.83
COc1cccc(OC(=O)N2CCOCC2)c1	8.3
CCc1ccccc1OCCCCN1CCCCC1.O=C(O)C(=O)O	-30
COC(=O)[C@@]1(Cc2ccc(OC)cc2)[C@H]2c3cc(C(=O)N(C)C)n(CCc4ccc(OC)c(Br)c4)c3C[C@H]2CN1C(=O)c1ccccc1	11.4
CC(=O)NCCc1nc2cc(NC(=O)Nc3ccccc3)ccc2n1C	-53.8
COc1ccc(-c2nc(CS(=O)CC(=O)NCCN3CCCCC3C)c(C)o2)cc1OC (centres unmarked)	16.8
COc1ccc(S(=O)(=O)N(C)c2ccc(C(=O)NCc3ccco3)cc2)cc1OC	-9.43
Clc1ccc2c(N3CCCC3)ccnc2c1	-65.2
CN(C)S(=O)(=O)Oc1ccsc1C(=O)Nc1ccc(Br)cc1	-12.2
Cc1cc(NC(=O)CSc2nc3c(cc2C#N)CCC3)no1	26.7
Nc1nc(NCCOCCO)nc(NCc2ccccc2)c1[N+](=O)[O-]	-1.49
COc1ccc(-c2oc3cccnc3c2C#CCO)cc1	9.84

SMILES	hERG current change (%, negative = inhibition) at 10uM [%]
Cc1cccc2cc(CN(Cc3cccnc3)C(=O)c3ccccc3F)c(Cl)nc12	-49.6
CCOc1cc(C=C(C(=O)OC)C(=O)OC)ccc1OCc1ccc([N+](=O)[O-])cc1	4.17
C=CCNC(=S)Nc1ccc(OC)c(S(=O)(=O)N2CCOCC2)c1	-10.3
CCOC(=O)c1c(C)[nH]c(C(=O)OCc2ccc(F)cc2)c1C	-0.855
Cc1cc(C)c2nc(N3CCC(C(=O)N4CCN(c5ncccn5)CC4)CC3)sc2c1	-0.141
C=CCn1c(C)cc(C(=O)CSc2nnc(NCc3ccccc3)s2)c1C	-8.54
Cc1cc(Nc2ccc(Br)cc2F)n2nc(C)nc2n1	-21.5
O=C(CSc1nnc2c(Cl)cc(Cl)cn12)N1CCOCC1	-6.52
CCc1ccc(NC(=S)NC2CC3CCCC(C2)N3Cc2ccccc2)cc1 (centres unmarked)	-70.9
COc1ccc(C(=O)OCC(=O)c2ccc(C3CCCCC3)cc2)cc1	5.66
N#CC(CCN1CCOCC1)(c1ccccc1)c1ccccc1	-20.8
CCS(=O)(=O)NCC(c1cccnc1)N1CCN(c2ccccc2OC)CC1 (centres unmarked)	0.421
CS(=O)(=O)NCC(c1cccnc1)N1CCN(c2ccccc2F)CC1 (centres unmarked)	-9.77
COc1ccc(C2CC(=O)C(C=NCCO)=C(O)C2)cc1OC (centres unmarked)	4.15
CC(=O)c1ccc(-n2cc(C#N)c(=O)[nH]c2=O)cc1	18.9
CC(C)(C)OC(=O)N1CCC[C@H]1c1nnc(SCc2c(F)cccc2Cl)o1	2.16
Cc1sc2nc(SCc3ccc(C(=O)O)cc3)n(Cc3ccco3)c(=O)c2c1C	-59.2
Cc1ccccc1C(=O)NCCCn1ccnc1	18.3
CCn1c(=N)n(CC(=O)c2cccc(OC)c2)c2ccccc21	-16.6
CC(=O)Nc1ccc(OCC(=O)NCc2ccccc2)cc1	19
